In PubChem BioAssay (NCATS):
Inconclusive results are not listed. A call without a number means that no potency is given here. Calls of active or inactive are those of the source. Unless noted, the call rests on the fitted dose curve.

Experiments:
[1] = target: Estrogen receptor (Homo sapiens) (UniProt P03372); experiment: qHTS assay for small molecule agonists of estrogen receptor alpha signaling (AID 588514); further: nearly all actives have a fitted effect of over 70% in size
How it was run: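 ER-alpha-UAS-bla GripTite HEK 293 cells in medium with 2% charcoal/dextran-treated FBS were treated with compound titrations at 37 C for 18 hrs; beta-lactamase reporter read by CCF4 fluorescence after 2 hrs at RT.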

[2] = target: Glucocorticoid receptor (Homo sapiens) (UniProt P04150); experiment: qHTS assay for small molecule agonists of glucocorticoid receptor signaling (AID 588532; active means well fitted curve in the direction sought with a large enough effect in the signal ratio, with a control signal flat; the % refers to the signal ratio); settings: HeLa MMTV-bla, beta-lactamase ratio, agonist, 18 h; stronger effect = higher value; percent of dexamethasone control, DMSO zero
Sequence of Glucocorticoid receptor (Homo sapiens) (P04150 whole entry, looked up): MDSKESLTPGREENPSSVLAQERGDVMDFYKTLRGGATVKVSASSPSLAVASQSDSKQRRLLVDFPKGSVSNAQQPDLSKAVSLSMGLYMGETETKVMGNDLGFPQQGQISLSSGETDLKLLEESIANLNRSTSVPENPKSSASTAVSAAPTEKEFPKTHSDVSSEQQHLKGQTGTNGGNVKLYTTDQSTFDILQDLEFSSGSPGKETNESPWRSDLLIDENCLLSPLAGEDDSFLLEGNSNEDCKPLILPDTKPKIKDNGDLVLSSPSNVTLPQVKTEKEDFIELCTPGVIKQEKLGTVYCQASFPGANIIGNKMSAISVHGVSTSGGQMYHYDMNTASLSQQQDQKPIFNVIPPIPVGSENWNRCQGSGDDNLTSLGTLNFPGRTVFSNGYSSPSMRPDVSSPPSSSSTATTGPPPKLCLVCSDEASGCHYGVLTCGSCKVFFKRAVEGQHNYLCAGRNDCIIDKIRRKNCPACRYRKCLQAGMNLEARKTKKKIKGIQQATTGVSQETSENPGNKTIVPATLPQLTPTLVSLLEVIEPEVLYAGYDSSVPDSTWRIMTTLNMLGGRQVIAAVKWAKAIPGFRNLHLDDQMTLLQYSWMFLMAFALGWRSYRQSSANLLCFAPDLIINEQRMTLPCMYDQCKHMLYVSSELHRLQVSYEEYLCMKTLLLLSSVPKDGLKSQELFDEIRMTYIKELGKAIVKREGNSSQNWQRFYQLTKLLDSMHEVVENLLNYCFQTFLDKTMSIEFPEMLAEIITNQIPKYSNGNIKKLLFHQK
How it was run: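 MMTV-bla HeLa, beta-lactamase reporter; medium with 1% charcoal/dextran-stripped FBS; cpds up to 92 uM, 18 h, 37 C; CCF4 readout 460/530 nm; Hill fit → EC50, efficacy vs 0.1 uM dexamethasone = 100%.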

[3] = target: Glucocorticoid receptor (Homo sapiens) (UniProt P04150); experiment: qHTS assay for small molecule antagonists of glucocorticoid receptor signaling (AID 588533; active means well fitted inhibition curve with a large enough effect in the signal ratio, with a control signal flat, not every such curve was filed as active; the % refers to the signal ratio;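 further: cells stimulated with 2 nM dexamethasone as agonist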)
How it was run: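 Antagonist-mode qHTS: compound titrations added to GRE-bla HeLa cells, then dexamethasone 2 nM final; 18 h, 37 C. CCF4 FRET fluorescence normalized to dexamethasone and DMSO; IC50 from Hill fit.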

[4] = qHTS assay for small molecule antagonists of peroxisome proliferator-activated receptor delta signaling (AID 588535; active means well fitted inhibition curve with a large enough effect in the signal ratio, with a control signal flat, not every such curve was filed as active; the % refers to the signal ratio;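 on max response: cells co-treated with a PPAR-delta agonist as stimulator during compound exposure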); settings: HEK293T PPARd-UAS-bla, beta-lactamase FRET ratio, 18 h; 460 nm channel
How it was run: (§1)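 GeneBLAzer PPAR-delta-UAS-bla HEK293T cells in medium with 2% charcoal/dextran FBS were preincubated 5 hrs at 37 C, then given compounds, incubated 18 hrs at 37 C, and read by CCF4 beta-lactamase fluorescence; IC50 from Hill fits.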

[5] = target: Peroxisome proliferator-activated receptor delta (Homo sapiens) (UniProt Q03181); experiment: as above
Sequence of Peroxisome proliferator-activated receptor delta (Homo sapiens) (Q03181 whole entry, looked up): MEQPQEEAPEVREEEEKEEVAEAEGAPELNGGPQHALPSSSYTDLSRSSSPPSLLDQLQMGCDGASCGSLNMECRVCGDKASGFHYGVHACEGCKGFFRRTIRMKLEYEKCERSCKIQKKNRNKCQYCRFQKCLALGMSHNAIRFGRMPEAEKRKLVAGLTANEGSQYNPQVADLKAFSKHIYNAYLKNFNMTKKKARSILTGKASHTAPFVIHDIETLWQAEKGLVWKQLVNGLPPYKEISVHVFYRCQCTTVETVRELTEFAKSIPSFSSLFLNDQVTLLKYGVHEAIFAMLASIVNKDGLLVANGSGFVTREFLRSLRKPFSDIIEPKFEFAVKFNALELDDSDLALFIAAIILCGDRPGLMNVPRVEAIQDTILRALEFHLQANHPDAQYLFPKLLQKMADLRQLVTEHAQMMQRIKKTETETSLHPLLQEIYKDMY
How it was run: as §1

[6] = target: Vitamin D3 receptor (Homo sapiens) (UniProt P11473); experiment: qHTS assay for small molecule antagonists of vitamin D receptor signaling (AID 588541);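 further: receptor activated by calcitriol during compound treatment; series mostly up to about 77 µM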
Sequence of Vitamin D3 receptor (Homo sapiens) (P11473 whole entry, looked up): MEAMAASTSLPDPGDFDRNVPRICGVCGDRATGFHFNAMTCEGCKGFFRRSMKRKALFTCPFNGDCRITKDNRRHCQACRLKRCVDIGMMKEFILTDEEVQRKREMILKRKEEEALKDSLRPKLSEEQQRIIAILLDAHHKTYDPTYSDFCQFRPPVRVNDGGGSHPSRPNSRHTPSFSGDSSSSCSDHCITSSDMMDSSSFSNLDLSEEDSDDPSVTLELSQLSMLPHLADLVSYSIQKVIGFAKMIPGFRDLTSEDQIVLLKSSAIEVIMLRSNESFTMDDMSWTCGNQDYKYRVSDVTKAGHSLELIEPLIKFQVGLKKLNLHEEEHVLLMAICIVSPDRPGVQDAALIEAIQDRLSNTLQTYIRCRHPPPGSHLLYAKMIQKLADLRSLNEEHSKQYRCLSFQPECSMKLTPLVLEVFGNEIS
How it was run: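 VDR-UAS-bla HEK293T cells (2000/well, 2% charcoal-stripped FBS) were treated with titrated compounds plus 1-alpha,25-dihydroxyvitamin D3 (50 nM or 3 nM final) for 16 h at 37 C. CCF4 beta-lactamase fluorescence was read; Hill fits gave IC50.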

[7] = qHTS assay for small molecule agonists of the antioxidant response element (ARE) signaling pathway (AID 651741; active means well fitted activation curve with a large enough effect in the signal ratio; the % refers to the signal ratio)
How it was run: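 ARE-bla HepG2 cells (beta-lactamase reporter under ARE control) were plated at 2,000 cells/well, preincubated 5 h at 37 C/5% CO2, then treated with DMSO-dissolved compounds for 16 h at 37 C; LiveBLAzer B/G FRET substrate added, fluorescence read after 2 h at room temperature.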

[8] = target: Androgen receptor (Homo sapiens) (UniProt P10275); experiment: qHTS assay for small molecule agonists of androgen receptor signaling (AID 588515; active means well fitted curve in the direction sought with a large enough effect in the signal ratio, with a control signal flat; the % refers to the signal ratio); settings: AR-UAS-bla HEK293, beta-lactamase ratio, agonist 16 h; activation: stronger effect = higher value
Sequence of Androgen receptor (Homo sapiens) (P10275 whole entry, looked up): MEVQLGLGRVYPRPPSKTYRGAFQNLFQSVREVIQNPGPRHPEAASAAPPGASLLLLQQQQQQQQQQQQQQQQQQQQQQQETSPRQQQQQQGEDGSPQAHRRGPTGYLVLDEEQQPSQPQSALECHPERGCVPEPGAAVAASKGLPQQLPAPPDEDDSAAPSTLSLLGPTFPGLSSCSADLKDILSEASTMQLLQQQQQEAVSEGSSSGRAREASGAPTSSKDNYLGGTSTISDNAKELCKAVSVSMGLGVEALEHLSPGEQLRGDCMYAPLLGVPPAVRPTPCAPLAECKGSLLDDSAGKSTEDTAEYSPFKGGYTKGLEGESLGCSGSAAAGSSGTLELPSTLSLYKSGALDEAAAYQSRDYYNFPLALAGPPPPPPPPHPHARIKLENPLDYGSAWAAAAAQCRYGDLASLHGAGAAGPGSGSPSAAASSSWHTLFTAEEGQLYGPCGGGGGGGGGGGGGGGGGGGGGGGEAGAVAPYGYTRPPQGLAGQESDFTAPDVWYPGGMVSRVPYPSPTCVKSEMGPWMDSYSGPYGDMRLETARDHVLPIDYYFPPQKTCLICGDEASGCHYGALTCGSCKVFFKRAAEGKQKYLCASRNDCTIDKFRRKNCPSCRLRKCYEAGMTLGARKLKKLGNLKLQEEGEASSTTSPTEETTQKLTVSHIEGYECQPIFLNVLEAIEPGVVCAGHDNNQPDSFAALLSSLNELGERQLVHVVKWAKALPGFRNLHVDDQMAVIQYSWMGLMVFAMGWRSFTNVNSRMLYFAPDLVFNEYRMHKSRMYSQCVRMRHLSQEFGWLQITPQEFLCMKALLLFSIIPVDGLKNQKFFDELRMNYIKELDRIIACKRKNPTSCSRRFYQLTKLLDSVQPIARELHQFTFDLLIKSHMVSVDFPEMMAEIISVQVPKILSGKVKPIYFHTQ
How it was run: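 EC50 and efficacy came from Hill fits of titrations (up to 92 uM) normalized to 30 nM R1881 as 100% and DMSO as 0%. Compound exposure was 16 h at 37 C on AR-UAS-bla HEK293 cells, with a 405/460/530 nm CCF4 fluorescence read.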

[9] = target: Androgen receptor (Homo sapiens) (UniProt P10275); experiment: qHTS assay for small molecule antagonists of androgen receptor signaling (AID 588516; active means well fitted curve in the direction sought with a large enough effect in the signal ratio, with a control signal flat, not every such curve was filed as active; the % refers to the signal ratio)
How it was run: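 AR-UAS-bla-GripTite HEK 293 cells (2000/well, 5 h at 37 C) received compound titrations, then R1881 at 10 nM final; after 16 h at 37 C, CCF4 dye 2 h RT, beta-lactamase fluorescence read; IC50 from Hill fits.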

[10] = target: Bile acid receptor (Homo sapiens) (UniProt Q96RI1); experiment: qHTS assay for small molecule antagonists of farnesoid X receptor signaling (AID 588526)
Sequence of Bile acid receptor (Homo sapiens) (Q96RI1 whole entry, looked up): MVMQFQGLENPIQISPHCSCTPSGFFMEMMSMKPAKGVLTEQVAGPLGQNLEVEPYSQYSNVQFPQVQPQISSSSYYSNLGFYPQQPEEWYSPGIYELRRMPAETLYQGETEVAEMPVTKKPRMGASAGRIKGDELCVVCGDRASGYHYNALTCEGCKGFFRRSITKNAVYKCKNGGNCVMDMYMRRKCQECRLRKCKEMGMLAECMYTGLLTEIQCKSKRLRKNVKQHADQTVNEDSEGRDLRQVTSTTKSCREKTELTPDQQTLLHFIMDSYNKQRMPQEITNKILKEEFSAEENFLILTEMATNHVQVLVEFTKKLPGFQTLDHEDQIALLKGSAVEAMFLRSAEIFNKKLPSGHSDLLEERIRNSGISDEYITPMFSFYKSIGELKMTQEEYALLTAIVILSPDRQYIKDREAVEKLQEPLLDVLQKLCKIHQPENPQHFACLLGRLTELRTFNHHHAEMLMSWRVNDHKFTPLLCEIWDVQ
How it was run: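 Concentration-response titrations were fitted to the Hill equation for half-maximal inhibition and maximal response, with data normalised to 50 uM chenodeoxycholic acid and DMSO control wells. Cells: FXR-UAS-bla HEK293T, dialyzed FBS.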

Sequence of Estrogen receptor (Homo sapiens) (P03372 whole entry, looked up): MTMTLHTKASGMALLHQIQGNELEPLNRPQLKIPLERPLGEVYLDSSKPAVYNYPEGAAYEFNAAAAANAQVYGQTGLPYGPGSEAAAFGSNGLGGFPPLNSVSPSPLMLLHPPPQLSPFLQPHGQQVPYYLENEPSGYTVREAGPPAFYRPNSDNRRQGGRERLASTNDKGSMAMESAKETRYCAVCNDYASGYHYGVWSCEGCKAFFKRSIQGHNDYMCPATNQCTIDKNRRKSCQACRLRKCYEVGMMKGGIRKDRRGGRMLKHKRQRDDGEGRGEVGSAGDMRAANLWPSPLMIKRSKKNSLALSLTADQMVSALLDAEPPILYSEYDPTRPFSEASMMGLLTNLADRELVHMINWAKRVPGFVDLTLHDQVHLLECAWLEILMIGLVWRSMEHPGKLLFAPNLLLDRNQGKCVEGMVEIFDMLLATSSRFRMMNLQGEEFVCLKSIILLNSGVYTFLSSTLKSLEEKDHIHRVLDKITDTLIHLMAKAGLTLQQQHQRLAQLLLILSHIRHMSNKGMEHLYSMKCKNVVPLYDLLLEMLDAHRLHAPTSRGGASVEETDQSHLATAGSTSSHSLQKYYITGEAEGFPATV

| Compound | Potency [1] | activation [2] | Potency [3] | max response [4] | Potency [5] | Potency [6] | Potency [7] | activation [8] | outcome [9] | Potency [10] |
| --- | --- | --- | --- | --- | --- | --- | --- | --- | --- | --- |
| CC(C)(C)C1CCC(O)CC1 (stereo not drawn) | inactive | -9.45% (inactive) | inactive | -7.35% | inactive | inactive | inactive | – | – | – |
| CC(C)C(=O)OCC(C)(C)C(O)C(C)C (stereo not drawn) | inactive | -3.75% (inactive) | inactive | 1.76% | inactive | – | inactive | – | – | – |
| CCCOC(=O)c1ccc(C(=O)OCCC)nc1 | – | -11.2% (inactive) | – | – | – | – | – | -11.4% (inactive) | inactive | inactive |
| Cc1cc(C)c(N)c(Cl)c1 | inactive | 5.1% (inactive) | inactive | 24.2% | inactive | inactive | inactive | – | – | – |
| c1ccc(-c2ccc(-c3ccccc3)cc2)cc1 | inactive | -0.857% (inactive) | inactive | -0.983% | inactive | inactive | – | – | – | – |
| O=[N+]([O-])c1ccc2c(c1)Cc1ccccc1-2 | inactive | -0.149% (inactive) | inactive | 11.1% | inactive | – | – | – | – | – |
| O=S(=O)(O)c1ccc(N=Nc2c(O)ccc3cc(S(=O)(=O)O)ccc23)cc1 | inactive | – | – | -5.34% | inactive | inactive | inactive | – | – | – |
| C/C(=C\C(C)CC(C)CC(C)C)C1CC(=O)OC1=O (stereo not drawn) | inactive | -4.02% (inactive) | – | 29.8% | inactive | inactive | – | – | – | – |
| CCCCCCCC(=O)OC | inactive | – | – | 18.8% | inactive | inactive | inactive | – | – | – |
| CCCC/C=C/CCCCO | inactive | -4.1% (inactive) | inactive | – | – | – | inactive | – | – | – |
| NN(c1ccccc1)c1ccccc1 | – | -3.55% (inactive) | – | 23.6% | inactive | – | – | 8.8% (inactive) | inactive | inactive |
| COC(=O)c1ccc(C(=O)OC)cc1 | inactive | – | – | – | – | inactive | inactive | – | – | – |
| CCC(C)(C)C1CCC(O)CC1 (stereo not drawn) | inactive | – | – | -12.1% | inactive | inactive | inactive | – | – | – |
| COC(=O)c1cccc(C)c1S(=O)(=O)NC(=O)Nc1nc(OCC(F)(F)F)nc(N(C)C)n1 | – | -2.8% (inactive) | inactive | 78.8% | inactive | – | inactive | 3.18% (inactive) | inactive | inactive |
| CN(C)C(=O)Nc1ccccc1 | inactive | – | – | 13.2% | inactive | inactive | – | – | – | – |
| CC(=O)OC(C)(C)C1CC=C(C)CC1 (stereo not drawn) | inactive | – | – | -21.5% | inactive | inactive | inactive | – | – | – |
| C=CCCCCCCCCC=O | inactive | 4.91% (inactive) | inactive | 14.1% | inactive | inactive | – | – | – | – |
| CCOC(=O)CCCCCCCCC(=O)OCC | inactive | – | – | – | – | inactive | inactive | – | – | – |

| Compound | Potency [1] | activation [2] | Potency [3] | max response [4] | Potency [5] | Potency [6] | Potency [7] | activation [8] | outcome [9] | Potency [10] |
| --- | --- | --- | --- | --- | --- | --- | --- | --- | --- | --- |
| CCCCCCCCCCCC(=O)N(C)CC(=O)O | inactive | -0.898% (inactive) | – | – | – | – | – | – | – | – |
| OC1CCCCCCCCCCC1 | inactive | -19.4% (inactive) | inactive | 17.8% | inactive | – | inactive | – | – | – |
| CCCCOCCOCCOCCO | inactive | – | – | -4.48% | inactive | inactive | inactive | – | – | – |
| CC1=CC2C3CC(C=C3C)C2C1 (stereo not drawn) | inactive | 1.22% (inactive) | inactive | 7.89% | inactive | inactive | inactive | – | – | – |
| O=C(OCC1CCC2OC2C1)C1CCC2OC2C1 (stereo not drawn) | inactive | -15% (inactive) | inactive | -2.67% | inactive | – | – | – | – | – |
| CCOC(=O)CC(O)(CC(=O)OCC)C(=O)OCC | inactive | -0.518% (inactive) | inactive | – | – | inactive | inactive | – | – | – |
| CC(Cl)(Cl)C(=O)OCCOc1cc(Cl)c(Cl)cc1Cl | – | -10.3% (inactive) | inactive | -5.22% | inactive | – | – | 2.7% (inactive) | inactive | inactive |
| C[Si]1(C)N[Si](C)(C)N[Si](C)(C)N1 | inactive | – | – | – | – | – | inactive | – | – | – |
| c1cc(-c2ccncc2)ccn1 | inactive | -9.26% (inactive) | inactive | – | – | inactive | – | – | – | – |
| CCCCOCC(C)OCC(C)O (stereo not drawn) | inactive | – | – | -19.2% | inactive | inactive | – | – | – | – |
| c1ccc(OCCOc2ccccc2)cc1 | inactive | -7.01% (inactive) | inactive | 9.85% | inactive | inactive | inactive | – | – | – |
| O=C(OCCOCCOC(=O)c1ccccc1)c1ccccc1 | inactive | -2.84% (inactive) | – | 59.9% | inactive | inactive | – | – | – | – |
| CC1(C)C(=O)N(Cl)C(=O)N1Cl | inactive | – | inactive | – | – | inactive | inactive | – | – | – |
| CC(C)c1cccc(C(C)C)c1 | inactive | -12.5% (inactive) | – | -5.64% | inactive | – | inactive | – | – | – |
| CC(C)(C)c1n[nH]c(=O)n(N)c1=O | – | 14.6% (inactive) | inactive | -9.84% | inactive | inactive | inactive | 8.74% (inactive) | inactive | inactive |
| COC(=O)c1ccccc1S(=O)(=O)NC(=O)Nc1nc(OC(F)F)cc(OC(F)F)n1 | – | -5.76% (inactive) | inactive | -18.5% | inactive | inactive | inactive | -5.06% (inactive) | inactive | inactive |
| CC1(C)CC(N)CC(C)(CN)C1 (stereo not drawn) | inactive | 10.3% (inactive) | inactive | -18% | inactive | – | inactive | – | – | – |
| Cc1ccc(C(C)(C)C)c(O)c1 | – | – | – | – | – | – | inactive | – | – | inactive |
